Screening results as filed in PubChem.
D2 PAM-1 = positively modulates the human D2 dopamine receptor allosterically. P14416. HEK293 T-REx D2, calcium flux, EC20 dopamine potentiation. potentiation, % at 10 µM. actives 0.34% (n = 340,000);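 active = potentiation over 3 SD above the plate norm, cut at about 30% in these data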; note: 0% is about no effect
Target sequence (P14416 whole entry, looked up): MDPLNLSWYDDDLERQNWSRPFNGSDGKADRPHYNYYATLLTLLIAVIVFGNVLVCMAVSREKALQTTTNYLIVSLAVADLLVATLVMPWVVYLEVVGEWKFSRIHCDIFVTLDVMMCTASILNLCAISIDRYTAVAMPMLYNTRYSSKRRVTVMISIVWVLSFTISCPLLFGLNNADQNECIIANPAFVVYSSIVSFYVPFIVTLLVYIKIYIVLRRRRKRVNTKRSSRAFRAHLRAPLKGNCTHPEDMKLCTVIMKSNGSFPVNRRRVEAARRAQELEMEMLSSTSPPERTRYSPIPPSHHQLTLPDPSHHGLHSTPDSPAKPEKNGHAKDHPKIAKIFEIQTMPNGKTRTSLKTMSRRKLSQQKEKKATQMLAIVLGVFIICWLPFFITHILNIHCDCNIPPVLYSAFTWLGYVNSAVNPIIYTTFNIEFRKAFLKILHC
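Primary screen. Calcium kinetics in induced HEK293 T-REx D2 cells: compound pre-addition 180 s, EC20 dopamine, 180 s more.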
D2 ag-1 = human D2 receptor agonism in beta-arrestin assay; P14416; DiscoveRx PathHunter D2 beta-arrestin, luminescence, 90 min; 100% = 57 uM dopamine signal; activation, % (concentration not given with the values); actives 0.084% (n = 360,000); AID 624465; in the data active = activation above about 40%; inconclusive = between about 15% and that limit
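DiscoveRx PathHunter D2 beta-arrestin cells (2,100/well) attached overnight, then compound-stimulated 90 min at 37 C in HBSS/10 mM HEPES/0.1% Tween-20 buffer; beta-galactosidase complementation read by luminescence after 1 h at ambient temperature. Dopamine 57 uM final (EC100) as control.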
D2 ag-2 = agonists of human D2 dopamine receptor; P14416; activation, % at 2 µM; HEK293 T-REx D2 cells, calcium flux agonist mode; actives 0.53% (n = 340,000); AID 485358;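 active = activation over 3 SD above normal in the single-dose calcium agonist read, cut at about 30% in these data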; note: 0% is about no effect
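HEK293 Trex D2 cells, tetracycline-induced, o/n 30 C 5% CO2; no-wash Ca dye, RT 30–90 min; 10-cycle baseline, 23 nl cpd added, kinetic Ca read 180 s; agonist hits = positive Ca response.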
D2 antag = antagonists of human D2 dopamine receptor | HEK293 TREx D2 cells, calcium flux, dopamine EC80 | P14416 | AID 485344 | actives 2% (n = 340,000) | inhibition, % at 10 µM; in the data active = inhibition above about 30%; inactive = below that, where a call was filed; note: 0% is about no effect
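Inhibition of EC80 dopamine-driven calcium flux, recorded kinetically, defines activity here; cells are a tetracycline-induced HEK293 T-REx line expressing force-coupled D2.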
D2 PAM-2 = potentiates the human D2 dopamine receptor allosterically; P14416; DiscoveRx D2 beta-arrestin cells, luminescence, 90 min; 100% = 57 uM dopamine signal; potentiation, % (test concentration not listed); actives 0.23% (n = 360,000); AID 624464; in the data active = potentiation above about 50%; inconclusive = mostly about 30% to 49%
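D2 cells co-treated with compound plus 50 nM dopamine (EC20) for 90 min at 37 deg C to detect potentiation. Beta-arrestin recruitment was read as enzyme-fragment luminescence after 1 h at ambient temperature. Full response was set by 57 uM dopamine.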
An asterisk follows results filed as active; ? = inconclusive; nt = not tested or not shown. Most compounds without a hit are left out; they make up all but 2.4% or so of the library.

SMILES	D2 PAM-1	D2 ag-1	D2 ag-2	D2 antag	D2 PAM-2
CCn1cc(C(=O)NCCc2ccc(Cl)cc2)c(=O)c2cc(S(=O)(=O)N(C)C)ccc21	7	1	0	-9	-4
c1ccc(CN2CCC3(CCCc4ccccc43)CC2)cc1	-13	-1	0	43*	-25
COc1ccccc1NC(=O)c1ncn(-c2ccccc2)n1	-2	nt	1	nt	nt
Cc1sc2ncnc(NCC3(N4CCOCC4)CCCCC3)c2c1C	30*	-2	1	2	-3
Cc1cc(C)c(Cn2cnc3nc4c(cc3c2=O)CCCC4)c(C)c1	-11	nt	-1	nt	nt
CCOC(=O)N1CCC(=NNC(=O)Cn2ccc(C(F)(F)F)n2)CC1	33*	0	0	-22	-2
O=C1c2ccccc2-c2onc3ccc(N4CCCC4)c1c23	-18	4	19	13	-1
COc1ccc2c(c1)CC(N1CCN(C)CC1)c1cc(OC)ccc1S2 (configuration not stated)	nt	-6	nt	nt	-23
Cc1cc(-c2ccc(C)c(S(=O)(=O)NCCC(C)N3CCCCCC3)c2)on1 (configuration not stated)	3	1	-1	4	-8
CCN(CC)c1ccc2c(C)c(Cl)c(=O)oc2c1	8	7	0	-6	-3
O=c1cc(-c2c(F)c(F)c(F)c(F)c2F)oc2ccccc12	18	-3	0	-9	-18
Cc1ccc2ncc3c(-c4ccc(F)cc4)nn(-c4cccc(F)c4)c3c2c1	-6	nt	1	nt	nt
Cc1onc(-c2c(Cl)cccc2Cl)c1C(=O)NCCCN1CCOCC1	-22	-3	0	43*	3
FC(F)(F)c1nnc2ccc(NCc3cccnc3)nn12	2	0	-2	-10	-1
COc1ccc(Cl)cc1CC1(C)C(=O)Nc2c(Cl)cccc21 (configuration not stated)	nt	-3	nt	nt	-3
CCOCc1c(C(=O)N2CCN(CC(=O)Nc3ccc(F)cc3)CC2)oc2ccccc12	-12	-4	0	72*	4
COc1ccc(NC(=O)Cn2c(=O)cc(C)c3c(C)nn(C)c32)cc1	14	nt	0	nt	nt
Cc1nnc(NC(=O)CCC2CCCCC2)s1	nt	-3	nt	nt	-4
COc1ccc(N2CCN(C(=O)C34CCC(C)(C(=O)C3)C4(C)C)CC2)cc1 (configuration not stated)	4	-1	0	37*	-5
COC(=O)c1ccc(NC(C)C(=O)OC)c([N+](=O)[O-])c1 (configuration not stated)	-10	1	-1	43*	3
COc1ccc(C[C@@H]2CN3C(=NC[C@@H]3Cc3ccc(O)cc3)N2C[C@H](C)NC(=O)CCC2CCCCC2)cc1	-6	-3	-2	-34	-31
O=C(CN1C(=O)c2cccnc2Oc2ccc(Cl)cc21)NC1CCCCCC1	-9	4	0	41*	0
O=C(CN(c1ccccc1)S(=O)(=O)c1ccc(Cl)cc1)Nc1cccnc1	-33	-3	1	34*	-11
CC1CCN(S(=O)(=O)c2cc(C(=O)NCCc3ccccc3)n(C)c2)CC1	-12	nt	0	nt	nt
O=C(CS(=O)(=O)c1ccc(F)cc1)NCc1ccccc1	0	-6	1	34*	0
SMILES	D2 PAM-1	D2 ag-1	D2 ag-2	D2 antag	D2 PAM-2
COc1cc(OC)c(C2=NOC(C(=O)NCc3cccnc3)C2)cc1Cl (configuration not stated)	2	3	0	-1	54*
Cc1cc(C)c2sc(N(Cc3cccnc3)C(=O)CCOc3ccccc3)nc2c1	nt	nt	0	nt	nt
CC1(C)CC(=O)C2=C(C1)N(c1ccc(F)cc1)C(=O)NC2(C(F)(F)F)C(F)(F)F	-19	-1	-1	8	8
COc1ccc(N=C2S/C(=C\c3ccco3)C(=O)N2CC(C)C)cc1	10	-3	0	36*	-24
CN1C(=O)c2ccccc2Sc2ccc(NC(=O)COc3ccc(F)cc3)cc21	-14	nt	1	nt	nt
COc1cc(CO)ccc1Oc1nnnn1-c1ccc(C(N)=O)cc1	-6	-1	0	31*	-6
COc1ccc(N=Cc2c(O)n(-c3cccc(C)n3)c(=O)c3ccccc23)cc1	-3	-2	-1	32*	-2
CCCn1cc(S(=O)(=O)CC(=O)Nc2ccc(OC)cc2OC)c2ccccc21	-2	9	-1	4	68*
Cc1cc(C)cc(NC(=O)COC(=O)c2ccc(CN3CCCC3=O)cc2)c1	0	0	0	3	-3
COc1cc(OC)cc(-c2noc([C@H]3C[C@H](O)[C@@H](CO)O3)n2)c1	nt	4	nt	nt	-2
O=C(Nc1ccc(F)c(F)c1)C1CCN(S(=O)(=O)c2cccc3nonc23)CC1	30*	-16	-2	0	1
COc1ccc(NC(=O)CSc2nc(O)c(Cc3ccccc3)c(=O)[nH]2)cc1	13	0	0	53*	-15
Cc1cc(OCC(=O)Nc2sc3c(c2C#N)CC(C)(C)NC3(C)C)c(C(C)C)cc1Cl	7	3	0	34*	-2
O=C(CCNS(=O)(=O)c1ccc(OC(F)(F)F)cc1)NCCc1c[nH]c2ccccc12	3	7	0	40*	7
CCc1cc(=O)n2c([nH]c3ccccc32)c1C#N	-11	-3	nt	25	1
CN1C2CCC1CC(OC(c1ccccc1)c1ccccc1)C2 (configuration not stated)	-24	-3	0	36*	-24
CC1CN(c2nc3ccccn3c(=O)c2/C=C(\C#N)C(=O)N2CCOCC2)CC(C)O1 (configuration not stated)	-7	4	0	-1	-4
O=c1cc(CN2CCN(c3ccccc3)CC2)nc2scc(-c3ccccc3)n12	11	?	2	-6	-6
COc1cccc(-c2nc(SCC(=O)NC3CCCC3)c(-c3ccccc3)[nH]2)c1	-12	nt	3	nt	nt
CC1Cc2ccccc2N1C(=O)COC(=O)c1ccc([N+](=O)[O-])o1 (configuration not stated)	nt	12	nt	nt	58*
CC1CC(C)(C)N(C(=O)CN2CCN(C)CC2)c2ccccc21 (configuration not stated)	4	-4	0	7	-4
CCCn1c(N)c(Sc2ccccc2)c(=O)n(CCC)c1=O	-8	-1	0	49*	1
O=C(CSc1nc2[nH]c(=O)cc(O)c2s1)NCCc1ccccc1	17	2	0	0	-14
COc1ccccc1N1CCN(C(=O)c2cnn(C(C)(C)C)c2C2CCN(C(=O)OC(C)(C)C)CC2)CC1	0	nt	nt	nt	nt
